Assay outcomes: PubChem, The Scripps Research Institute Molecular Screening Center
In the library only some 1.8% were active in any assay of this set; here they are far more common.
LYPLA2 counter – counter-screen for PME1 inhibitors: inhibitors of human LYPLA2. O95372. recombinant LYPLA2, FP-Rh probe fluorescence polarization. inhibition, % at 5.9 µM. 320,000 compounds, 0.38% hits;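 active = inhibition above the screen-wide mean plus 3 SD, limit set per campaign, cut at about 26% in these data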;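 note: 0% = LYPLA2 with DMSO and 100% = wells lacking LYPLA2 enzyme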
GSTO1 inh – GSTO1 inhibition, counter-screen for RBBP9 inhibitors; recombinant GSTO1, activity-based probe fluorescence polarization; inhibition, % at 5.96 µM; 300,000 compounds, 1.1% hits;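 active = inhibition above the campaign mean inhibition plus 3 SD, cut at about 35% in these data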;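 note: 0% = GSTO1-1 with DMSO and 100% = wells lacking GSTO1-1 enzyme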
Fam108B counter – Fam108B inhibition, counter-screen for RBBP9 inhibitors | 300,000 compounds, 0.33% hits | inhibition, % at 9.51 µM | recombinant Fam108B, FP-Rh probe fluorescence polarization;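 active = inhibition above the screen mean inhibition plus 3 SD, computed separately per campaign, cut at about 18% in these data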;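 note: inhibitors lower polarization as less probe binds the enzyme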
LYPLA1 counter – LYPLA1 (human) inhibition in PME1 counter-screen | 320,000 compounds, 0.16% hits | O75608 | inhibition, % at 5.9 µM | recombinant LYPLA1, FP-Rh probe fluorescence polarization;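 active = inhibition above the mean of all tested compounds plus 3 SD, set per campaign, cut at about 14% in these data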;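 note: inhibitors block serine hydrolase probe labeling of LYPLA1 so polarization falls; 0% = enzyme with DMSO and 100% = wells lacking LYPLA1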
PAD4 inh – inhibitors of human PAD4. recombinant PAD4, RCA probe fluorescence polarization. inhibition, % at 6.36 µM. 330,000 compounds, 0.41% hits;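 active = percent inhibition above a cutoff equal to the mean of all tested compounds plus 3 SD, cut at about 15% in these data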;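 note: 0% = PAD4 with RCA probe and DMSO and 100% = probe without PAD4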
Target sequence (Q9UM07 whole entry, looked up): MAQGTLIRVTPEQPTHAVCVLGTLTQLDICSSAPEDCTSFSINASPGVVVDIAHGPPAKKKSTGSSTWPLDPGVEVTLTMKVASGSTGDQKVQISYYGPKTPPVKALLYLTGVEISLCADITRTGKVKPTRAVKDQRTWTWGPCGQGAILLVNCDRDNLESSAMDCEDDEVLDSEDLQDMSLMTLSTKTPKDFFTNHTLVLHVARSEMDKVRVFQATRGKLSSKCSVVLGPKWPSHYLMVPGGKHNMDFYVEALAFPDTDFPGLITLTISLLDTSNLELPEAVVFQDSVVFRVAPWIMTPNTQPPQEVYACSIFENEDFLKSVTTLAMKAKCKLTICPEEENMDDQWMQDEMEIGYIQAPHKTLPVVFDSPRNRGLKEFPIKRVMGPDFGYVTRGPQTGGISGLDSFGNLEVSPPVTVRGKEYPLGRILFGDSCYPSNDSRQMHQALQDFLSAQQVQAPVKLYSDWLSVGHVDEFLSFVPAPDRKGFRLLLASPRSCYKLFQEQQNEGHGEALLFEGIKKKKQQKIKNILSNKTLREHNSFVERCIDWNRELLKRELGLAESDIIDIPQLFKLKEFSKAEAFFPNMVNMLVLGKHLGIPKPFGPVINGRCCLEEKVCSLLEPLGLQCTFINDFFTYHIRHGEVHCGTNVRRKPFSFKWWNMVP
PME-1 inh – blocks human protein phosphatase methylesterase 1 | recombinant PME-1, FP-Rh probe fluorescence polarization | inhibition, % at 5.9 µM | 320,000 compounds, 0.53% hits | AID 2130;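 active = inhibition above the campaign mean of all compounds plus 3 SD, cut at about 26% in these data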;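 note: competitive labeling of PME-1 active site by serine hydrolase directed probe; 0% = PME-1 with DMSO and 100% = wells lacking PME-1 enzyme; inhibitors block probe labeling so polarization falls and inhibition rises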
PAD4 FP conf – PAD4 (human) inhibition, confirmed; shares compounds with PAD4 inh; recombinant PAD4, RCA probe fluorescence polarization; inhibition, % at 6.36 µM; 1,200 compounds, 28% hits;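 active = mean inhibition across replicates above the hit cutoff set by the earlier primary screen, cut at about 15% in these data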;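 note: inhibitors block active-site labeling by the probe so polarization falls; 0% = PAD4 with probe and DMSO and 100% = probe without PAD4 enzyme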
Numbers without * were called inactive; nt = no result shown.

SMILES | LYPLA2 counter | GSTO1 inh | Fam108B counter | LYPLA1 counter | PAD4 inh | PME-1 inh | PAD4 FP conf
O=C(COc1ccc(Cl)cc1)Nc1ccc(NC(=O)c2ccco2)cc1 | 1.8 | 3.2 | -2.8 | 3.9 | 26.7* | -4.7 | -1.8
CC(=O)N1CC[n+]2c(-c3ccc(Cl)cc3)csc21 | 4.3 | 7.2 | 1.6 | -2.6 | 21.6* | 0.5 | 5.9
CCOC(=O)c1c(C)[nH]c(C2=NNC(=NC3CC3)SC2)c1C | 5.7 | 11.0 | 4.3 | -1.0 | 16.6* | -0.1 | 11.8
CC(NC(=O)c1c(O)c2ccccc2[nH]c1=O)c1ccccc1 (stereo unspecified) | -2.9 | 3.2 | -1.6 | -0.3 | 16.3* | -8.1 | 4.7
CCOc1cc(/C=N/NC(=O)c2ccccn2)ccc1OC(=O)c1ccc(F)cc1 | -16.5 | -2.6 | -4.7 | -9.7 | -5.2 | -5.3 | nt
Cc1ccc(N2C(=O)CSC23C(=O)Nc2ccccc23)cc1 (stereo unspecified) | 3.9 | 2.1 | -2.5 | -2.8 | 16.2* | -1.5 | 19.3*
CC(=O)Nc1ccc(S(=O)(=O)NCCC(=O)Nc2ccc(C)c(Cl)c2)cc1 | -3.0 | -0.4 | -0.1 | -2.7 | -3.3 | -2.9 | nt
C(=Nc1ccc(Nc2ccccc2)cc1)c1ccc2ccccc2c1 | 7.0 | 34.0 | 2.3 | 0.7 | 24.1* | 1.2 | 2.7
CCC(=O)Nc1ccc(SC#N)cc1C | -0.3 | 5.8 | 3.5 | 0.9 | 40.3* | 0.8 | 42.2*
COc1ccc(OC)c(NC(=O)C2CCN(S(=O)(=O)c3cccs3)CC2)c1 | 0.3 | 1.9 | 2.1 | 1.6 | -2.2 | 3.9 | nt
CCCS(=O)(=O)c1cn2cccc(N)c2c1S(=O)(=O)CCC | 4.5 | 14.9 | 4.6 | 2.3 | 18.2* | 0.5 | 7.0
Cc1noc(C)c1-c1nc(CS(=O)(=O)c2ccccc2)no1 | -0.5 | -2.2 | 0.2 | -2.0 | 1.9 | -3.6 | nt
CC(C)(C)c1cc[n+](-c2[nH]c(=O)sc2/C=N/NC([S-])=Nc2ccccc2)cc1 | 7.5 | 30.9 | 6.2 | 4.2 | 16.6* | 6.2 | 12.6
Cc1cccc(C)c1NC(=O)Nc1ccc(S(N)(=O)=O)cc1 | 1.3 | -3.0 | -2.4 | -1.6 | 2.4 | -2.8 | nt
CCn1c(SC(C)C(=O)O)nc2sc3c(c2c1=O)CCC3 (stereo unspecified) | 2.0 | 12.1 | 11.0 | 0.8 | 15.8* | 1.2 | 5.2
O=C(/C=C/c1ccccc1)C1=C(O)C(=O)N(CCO)C1c1ccccc1[N+](=O)[O-] (stereo unspecified) | 9.1 | 7.1 | 1.6 | -0.8 | 23.6* | 2.8 | -1.1
O=C(/C=C/c1ccccc1[N+](=O)[O-])c1ccccc1Br | -5.3 | 16.9 | -1.6 | -3.8 | -3.0 | 2.4 | nt
Cc1c(NC(=O)c2ccc(CC(C)C)o2)c(=O)n(-c2ccccc2)n1C | -3.1 | 5.5 | 2.4 | 0.2 | 3.0 | 6.7 | nt
CCOc1nc(NCCN2CCOCC2)nc(NC(C)C)n1 | 5.2 | 0.5 | 1.0 | 1.0 | -2.5 | -0.3 | nt
Cc1cccc(CNC(=O)CC2C(=O)NCCN2C2CCCC2)c1 (stereo unspecified) | 7.1 | 2.5 | 2.2 | 3.0 | -0.9 | 0.9 | nt
CCN(CC)CCn1c2c(c(SCC(=O)Nc3nc4ccccc4s3)nc1=O)CCC2 | 1.0 | 9.9 | -1.9 | -0.2 | 17.3* | 2.1 | 13.6
O=C(C1CCN(S(=O)(=O)c2cccnc2)CC1)N1CCN(c2ccccc2Cl)CC1 | 7.5 | 6.5 | 1.2 | 3.3 | -1.1 | 8.3 | nt
O=C(C1=COCCO1)N1CCN(c2nc3ccc([N+](=O)[O-])cc3s2)CC1 | -3.9 | 2.4 | 2.7 | 2.4 | -1.7 | 6.5 | nt
Cc1cc(C)c(N=C2SCC(=O)N2Cc2ccco2)c(C)c1 | -1.8 | -0.6 | 1.0 | 1.6 | 0.8 | -4.0 | nt
COCCN(C(=O)COC(=O)C1(c2ccccc2)CC1)c1c(N)n(CC(C)C)c(=O)[nH]c1=O | 2.3 | 3.8 | 1.5 | 0.2 | 0.7 | 3.1 | nt
Cc1nn(-c2ccc(C(=O)NCC(c3ccco3)N3CCCC3)cc2)c(C)c1Cl (stereo unspecified) | 12.6 | nt | nt | 3.0 | -4.6 | -3.4 | nt
N#CC1(C#N)COC23CCCCC2C1(C#N)C(=N)O3 (stereo unspecified) | 6.9 | 13.3 | 2.6 | 2.2 | 7.7 | 1.2 | nt
Cc1ccsc1C(=O)OCC(=O)Nc1ccc(Cl)cn1 | nt | nt | nt | nt | -1.6 | nt | nt
CCOC(=O)c1ccc(NC(=O)CSc2nc(=O)n(CCN3CCOCC3)c3c2CCC3)cc1 | -7.7 | 0.0 | 1.3 | -1.1 | 17.1* | 1.4 | 7.8
